High-throughput results as filed in PubChem.
In the library only some 0.98% were active in any assay of this set; here they are far more common.
Keap1-Nrf2 PPI: Keap1-Nrf2 (human) interaction inhibition; Q14145; Keap1 Kelch-Nrf2 peptide fluorescence polarization, 1536-well; inhibition, % at 9.4 µM; 340,000 compounds, 0.15% hits; AID 504523; in the data active = inhibition above about 12%;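 also: human Keap1 Kelch domain with fluorescein labeled Nrf2 9mer peptide probe; higher means more block of Keap1 binding to Nrf2 peptide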
Target sequence (Q14145 whole entry, looked up, the tested form may be a part): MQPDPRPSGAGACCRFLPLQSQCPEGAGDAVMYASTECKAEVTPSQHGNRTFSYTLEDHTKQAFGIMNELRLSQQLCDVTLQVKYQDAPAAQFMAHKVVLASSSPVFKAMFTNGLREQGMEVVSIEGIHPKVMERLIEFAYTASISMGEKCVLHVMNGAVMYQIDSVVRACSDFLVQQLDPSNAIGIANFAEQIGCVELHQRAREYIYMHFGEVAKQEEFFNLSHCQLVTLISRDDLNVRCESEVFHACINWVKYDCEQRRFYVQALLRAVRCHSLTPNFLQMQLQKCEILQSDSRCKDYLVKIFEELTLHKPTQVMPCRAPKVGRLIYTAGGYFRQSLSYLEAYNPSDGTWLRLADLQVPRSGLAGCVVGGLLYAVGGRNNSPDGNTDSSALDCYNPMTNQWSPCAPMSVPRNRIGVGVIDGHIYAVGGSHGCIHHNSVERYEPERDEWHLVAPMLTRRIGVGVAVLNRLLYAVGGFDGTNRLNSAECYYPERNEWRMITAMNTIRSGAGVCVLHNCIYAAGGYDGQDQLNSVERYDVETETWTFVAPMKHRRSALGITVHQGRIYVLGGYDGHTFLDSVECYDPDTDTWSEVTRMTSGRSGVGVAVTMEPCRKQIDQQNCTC
cardiac RTF act: increases calcium sensitivity of human cardiac regulated thin filaments; activation, % at 7.2 µM; 340,000 compounds, 0.24% hits; IANBD-labeled TnC RTF fluorescence at EC20 calcium; 0% EC20 calcium, 100% full calcium;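 active = activation above the mean over all tested compounds plus 3 SD, cut at about 30% in these data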;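 also: rise in fluorescence read as greater calcium sensitivity of cardiac thin filaments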
RTF Ca sens inh: cardiac RTF calcium desensitization. 340,000 compounds, 0.12% hits. P19429+P45379. IANBD-labeled cardiac RTF, Ca2+ fluorescence. inhibition, % at 7.15 µM;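 active = inhibition above the mean inhibition of all tested compounds plus 3 SD, cut at about 17% in these data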;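 also: assay run at fixed EC70 calcium of 1.6 mM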
C-LANA FP: blocks KSHV LANA C-terminal domain binding to DNA. MBP-C-LANA/FAM-LBS DNA binding, fluorescence polarization. inhibition, % at 9 µM. 340,000 compounds, 0.078% hits;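 active = highest replicate inhibition at or above 60% at 9 µM, even if other replicates fall short; inactive = all replicates below 60% inhibition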
LANA-H2B inh: blocks KSHV LANA binding to histone H2A/H2B; Q9QR71; cell-free LANA-H2A/H2B peptide, fluorescence polarization; inhibition, % (test concentration not listed); 320,000 compounds, 0.6% hits; in the data active = inhibition mostly above about 10%, no sharp cut-off; inactive = mostly below about 6.7%
Large screens that a line does not name were inactive.

O=Cc1ccc(-c2ccccc2C(=O)O)o1	none
Cc1cccc(N=NC(=S)NNc2cccc(C)c2)c1	none (no result: LANA-H2B inh)
CCN(CC(=O)Nc1ccccc1C(F)(F)F)C(=O)c1ccccc1SCC(=O)N1CCCC1	LANA-H2B inh 35.0
CCOC(=O)Nc1ccc(NCc2ccc(F)cc2)nc1N	cardiac RTF act 72
COCCn1c(=NC(=O)CSCC(=O)N2CCOCC2)sc2cc(C)ccc21	none
O=C1S/C(=C\c2ccc(N3CCOCC3)o2)C(=O)N1Cc1c(F)cccc1Cl	cardiac RTF act 100
CCOC(=O)/C(C#N)=C(/C)c1ccc(OC)cc1	none
O=C(CNC(=O)C(c1ccccc1)c1ccccc1)N/N=C\c1cccc(O)c1	LANA-H2B inh 94
O=C(c1cccn2c(=O)c3ccccc3nc12)N1CCN(c2ccccn2)CC1	none
COc1ccc(CNC(=O)Cn2c(=O)n(CC(=O)N3CCCCC3)c(=O)c3sccc32)cc1	none
CC1=NN(C(=O)c2ccc(Cl)cc2)C(O)(c2ccccc2)C1 (stereo not given)	LANA-H2B inh 9.9
CC(C(=O)Nc1ccc(C(=O)O)c(O)c1)N1C(=O)/C(=C\c2ccco2)SC1=S (stereo not given)	C-LANA FP 100.5
COc1ccc(/C=N/Nc2nc(-c3ccc(Cl)cc3)cc(C(F)(F)F)n2)c(OC)c1	none
CC(=O)Nc1ccc(NC(=O)COc2cccc3c2OC(C)(C)C3)cc1	none
COc1ccccc1NC(=S)N1CCN(C(=O)c2ccco2)CC1	LANA-H2B inh 16
O=S1(=O)N=C(N(CCO)/N=C/c2ccc(Cl)cc2)c2ccccc21	none
CCCC(C)C(=O)Nc1ccncc1 (stereo not given)	none
Cc1occc1C(=O)N(Cc1nc(-c2ccccc2)no1)C(C)C	LANA-H2B inh 16
COc1cc(C2C3CN(C)CC=C3C(C#N)=C(N)C2(C#N)C#N)ccc1OC(C)C (stereo not given)	cardiac RTF act 42
CN(CC(=O)Nc1ccccc1C(F)(F)F)CC(=O)N1CCCCCC1	none
CCN1CCN(c2ccc(S(=O)(=O)N3CCOCC3)cc2NC(=O)c2ccc(C(F)(F)F)cc2)CC1	none
O=C(CSc1cccc[n+]1[O-])Nc1ccccc1C(F)(F)F	none
CC[n+]1ccc(/C=C/c2c[nH]c3ccccc23)cc1	cardiac RTF act 102
COc1ccc(N(C)C(=O)c2cc3c(s2)-c2ccccc2OC3)c(OC)c1	LANA-H2B inh 18
CC1CC1C(=O)OCC(=O)Nc1ccccc1Oc1ccccc1 (stereo not given)	LANA-H2B inh 35
CC(=Nc1ccccc1)C1=C(O)C(Cc2ccccc2)NC1=O (stereo not given)	none (no result: LANA-H2B inh)
Cc1ccc(C(=O)N2CCCC(CCC(=O)N3CCN(c4ccccn4)CC3)C2)cn1 (stereo not given)	LANA-H2B inh 10.5
O=C(O)C1Nc2c(Cl)cc(Cl)c(Cl)c2C2C=CCC12 (stereo not given)	none
O=C1S/C(=C/c2ccc(N3CCOCC3)o2)C(=O)N1Cc1c(F)cccc1Cl	cardiac RTF act 145
COc1cc(NC(=O)COc2cccc3c2OC(C)(C)C3)cc(OC)c1OC	LANA-H2B inh 34
Oc1[nH]c2ccccc2c1N=Nc1ccccc1Cl	cardiac RTF act 65 (no result: LANA-H2B inh)
COc1cc(CNCCc2ccccc2)ccc1OCC(N)=O	LANA-H2B inh 20
O=C(c1ccc(N2CCCC2)c([N+](=O)[O-])c1)N1CCc2ccccc2C1	none
O=C(O)c1ccc(Cl)cc1NC(=O)C1CCCO1 (stereo not given)	none
CCn1c(CSc2nnc(-c3cccnc3)n2-c2ccccc2C)nc2cc(C(=O)O)ccc21	LANA-H2B inh 18 (no result: Keap1-Nrf2 PPI, cardiac RTF act, RTF Ca sens inh, C-LANA FP)
CN(CCOC(=O)c1cccc(F)c1)Cc1ccccc1	LANA-H2B inh 11
CNC(=O)c1ccc(NC(=O)CC2SC(N3CCCC3)=NC2=O)cc1 (stereo not given)	LANA-H2B inh 50
CCNc1nc(NCC)nc(N/N=C/c2ccc(N(C)C)cc2)n1	LANA-H2B inh 65
COc1ccc(NC(=O)CSc2nc3cccnc3n2C)cc1	LANA-H2B inh 38
